ChEMBL document CHEMBL4513216, “Probing the Open Global Health Chemical Diversity Library for Multistage-Active Starting Points for Next-Generation Antimalarials” (ACS Infect Dis, 2020)
The campaign covered roughly 69,000 compounds. About 8,600 (12%) showed an effect of 50% or more. The full list was thinned out, with strong results kept by preference.

system: Plasmodium berghei; experiment: Screen against P. berghei liver stage (PbLuc), transformed with Luciferase, at 10uM; type: functional, HepG2; conditions: tested at 10 uM

Going from `CCOc1ccc(CNC(C)c2c(C)nn(C)c2C)cc1` (stereo not drawn) to `CNS(=O)(=O)c1ccc(CNC(=O)N(C)C(C)COC)cc1` (stereo not drawn), the INHIBITION rises from -88.5% to 44.9%.

First: COc1ccccc1CC(=O)N1CCC(NCc2ccccn2)CC1
Second: CC(=O)N1CCC(n2nccc2-c2cnc(NCCO)nc2)CC1
The INHIBITION of the first is higher: 46.3% for the first, 33.7% for the second.

Going from `CN(Cc1cnc(N)nc1)C(=O)c1coc(COc2cccc(F)c2)n1` to `COc1cc(CN(C)[C@@H]2COC[C@H]2c2ccc(F)cc2)cc(OC)c1`, the INHIBITION rises from 0.546% to 10.635%.

Compared with `COc1ccccc1N1CCN(c2nc(N)nc3[nH]cnc23)CC1`, `c1ccc(-c2nnc3n2CCN(c2nc(C4CC4)ns2)C3)cc1` is lower in INHIBITION: 20.6% for the first, -57.3% for the second.

Compared with `COc1ccc(CN(C)[C@@H]2COC[C@H]2c2ccc(F)cc2)cc1`, `COc1ccc(CN(C)[C@@H]2COC[C@H]2c2ccc(F)cc2)c(OC)c1` is higher in INHIBITION: 34.3% for the first, 59.9% for the second.

Compared with `CN1CCOCC12CCN(C(=O)C1CCC1)CC2`, `Cn1ccc(C(=O)N2C[C@@H]3CN(CC4CC4)CCO[C@@H]3C2)n1` is higher in INHIBITION: 22.3% for the first, 27.5% for the second.

First: CCOCCCNC(=O)C1(C)CCC(=O)N1c1ccccc1OC (stereo not drawn)
Second: CC(=O)c1cccc(NC(=O)N(CCO)C2CCc3ccccc32)c1 (stereo not drawn)
The INHIBITION of the first is higher: 32.1% for the first, 24.8% for the second.

Compared with `O=c1[nH]nc(-c2cccs2)c2sc(N3CCOCC3)nc12`, `Oc1nnc(-c2cccs2)c2sc(N3CCCC3)nc12` is higher in INHIBITION: -29.5% for the first, 47.7% for the second.

First: Oc1nnc(-c2cccs2)c2sc(N3CCCCC3)nc12
Second: Oc1nnc(-c2ccccc2)c2sc(N3CCCCC3)nc12
The INHIBITION of the first is lower: 54.3% for the first, 57% for the second.

Compared with `Cc1nc(NC(=O)C2CCCN(C(N)=O)C2)sc1-c1ccccc1` (stereo not drawn), `CC(C)CCN(C(=O)c1cccc(NC(N)=O)c1)C1CC1` is lower in INHIBITION: 34.1% for the first, 12.4% for the second.

First: CC(CS(C)(=O)=O)N(C(=O)CCc1cccc(F)c1)C1CC1 (stereo not drawn)
Second: CC(C)CCN(C(=O)Nc1cccc(C(=O)N(C)C)c1)C1CC1
The INHIBITION of the first is lower: -35% for the first, 84.1% for the second.

Going from `CCC1=N[C@@]2(CC[C@@H]3CN(Cc4ccc(Cl)cc4)C[C@@H]32)C(=O)N1` to `CCC1=N[C@@]2(CC[C@@H]3CN(CC4CC4)C[C@@H]32)C(=O)N1CC1CC1`, the INHIBITION falls from 35.3% to 30.3%.

Compared with `CC(=O)c1cccc(NC(=O)N(CC(F)F)C2CC2)c1`, `N#Cc1cccc(NC(=O)N(CC(F)F)C2CC2)c1` is lower in INHIBITION: 61.1% for the first, 24.3% for the second.

Compared with `CC(C)CN(C(=O)Nc1cccc(C(=O)N(C)C)c1)C1CC1`, `CCc1noc(CN(C)Cc2cc3ccc(Cl)cc3[nH]c2=O)n1` is lower in INHIBITION: 38.5% for the first, -4.37% for the second.
